Experimental data reported in the supplement of paper PMC10849652.
Of roughly 8,800 targets only a part is listed; those with a hit were picked by preference. About 0.5% of all pairs of compound and target were hits. Unmarked numbers belong to inactive results.

What was measured:
Experiment in all cases: log2 fold change, soluble protein after heating vs DMSO (PISA); higher = thermal stabilisation; K562 lysate, 10 uM; active = over 0.2 and 3.5 SD of the protein, either way, in both replicates (recomputed)
erlotinib = compound: C#Cc1cccc(Nc2ncnc3cc(OCCOC)c(OCCOC)cc23)c1 [erlotinib]
Outline: (§1)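 Log-two fold change in thermal stability relative to solvent controls is reported from duplicates. For each sample, crude K562 extract from dounce-homogenised pellets in PBS pH 7.4 with 1 mM MgCl2, at 1 mg/mL protein, was treated with 10 μM compound for 30 min. Aliquots heated for 3 min across 48°C-58°C were pooled, brought to 0.5% NP-40 at 4°C and cleared at 21,000xg for 90 min. The supernatant was quantified by TMTpro 16plex LC-MS/MS with channel sums equalised.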

[1] = compound: C1=CC(=CC=C1C2=NC3=C(N2)C=C(C=C3)C(=O)N)OC4=CC=C(C=C4)Cl
Outline: as §1

[2] = compound: C1=CC2=NC=CN=C2C=C1/C=C/3\C(=O)NC(=O)S3
Outline: as §1

[3] = compound: C1=CC=C(C=C1)C2=NC(=C(N2)C3=CC=NC=C3)C4=CC(=C(C=C4)Cl)O
Outline: as §1

IRAK-1-4 Inhibitor I = compound: C1COCCN1CCN2C3=CC=CC=C3N=C2NC(=O)C4=CC(=CC=C4)[N+](=O)[O-] [IRAK-1-4 Inhibitor I]
Outline: as §1

[4] = compound: C1CCN(C1)C(=O)NC2=CC=CC(=C2)NC3=NC=C(C(=N3)NCCC4=CN=CN4)Br
Outline: as §1

[5] = compound: C1CN(CCC1(CC2=CC=C(C=C2)Cl)N)C3=NC=NC4=C3C=CN4
Outline: as §1

[6] = compound: C/C(=N\NC(=O)C1=CC(=CC=C1)S(=O)(=O)N2CCOCC2)/C3=C(C=CC(=C3)Cl)O
Outline: as §1

[7] = compound: C1=CC2=C(C=CC(=C2)/C=C\3/C(=O)NC(=NCC4=CC=CS4)S3)N=C1
Outline: as §1

[8] = compound: C1=CC=C2C(=C1)C3=NNC4=CC=CC(=C43)C2=O
Outline: as §1

Chain of UniProt Q9HD67 (Q9HD67 whole entry, looked up): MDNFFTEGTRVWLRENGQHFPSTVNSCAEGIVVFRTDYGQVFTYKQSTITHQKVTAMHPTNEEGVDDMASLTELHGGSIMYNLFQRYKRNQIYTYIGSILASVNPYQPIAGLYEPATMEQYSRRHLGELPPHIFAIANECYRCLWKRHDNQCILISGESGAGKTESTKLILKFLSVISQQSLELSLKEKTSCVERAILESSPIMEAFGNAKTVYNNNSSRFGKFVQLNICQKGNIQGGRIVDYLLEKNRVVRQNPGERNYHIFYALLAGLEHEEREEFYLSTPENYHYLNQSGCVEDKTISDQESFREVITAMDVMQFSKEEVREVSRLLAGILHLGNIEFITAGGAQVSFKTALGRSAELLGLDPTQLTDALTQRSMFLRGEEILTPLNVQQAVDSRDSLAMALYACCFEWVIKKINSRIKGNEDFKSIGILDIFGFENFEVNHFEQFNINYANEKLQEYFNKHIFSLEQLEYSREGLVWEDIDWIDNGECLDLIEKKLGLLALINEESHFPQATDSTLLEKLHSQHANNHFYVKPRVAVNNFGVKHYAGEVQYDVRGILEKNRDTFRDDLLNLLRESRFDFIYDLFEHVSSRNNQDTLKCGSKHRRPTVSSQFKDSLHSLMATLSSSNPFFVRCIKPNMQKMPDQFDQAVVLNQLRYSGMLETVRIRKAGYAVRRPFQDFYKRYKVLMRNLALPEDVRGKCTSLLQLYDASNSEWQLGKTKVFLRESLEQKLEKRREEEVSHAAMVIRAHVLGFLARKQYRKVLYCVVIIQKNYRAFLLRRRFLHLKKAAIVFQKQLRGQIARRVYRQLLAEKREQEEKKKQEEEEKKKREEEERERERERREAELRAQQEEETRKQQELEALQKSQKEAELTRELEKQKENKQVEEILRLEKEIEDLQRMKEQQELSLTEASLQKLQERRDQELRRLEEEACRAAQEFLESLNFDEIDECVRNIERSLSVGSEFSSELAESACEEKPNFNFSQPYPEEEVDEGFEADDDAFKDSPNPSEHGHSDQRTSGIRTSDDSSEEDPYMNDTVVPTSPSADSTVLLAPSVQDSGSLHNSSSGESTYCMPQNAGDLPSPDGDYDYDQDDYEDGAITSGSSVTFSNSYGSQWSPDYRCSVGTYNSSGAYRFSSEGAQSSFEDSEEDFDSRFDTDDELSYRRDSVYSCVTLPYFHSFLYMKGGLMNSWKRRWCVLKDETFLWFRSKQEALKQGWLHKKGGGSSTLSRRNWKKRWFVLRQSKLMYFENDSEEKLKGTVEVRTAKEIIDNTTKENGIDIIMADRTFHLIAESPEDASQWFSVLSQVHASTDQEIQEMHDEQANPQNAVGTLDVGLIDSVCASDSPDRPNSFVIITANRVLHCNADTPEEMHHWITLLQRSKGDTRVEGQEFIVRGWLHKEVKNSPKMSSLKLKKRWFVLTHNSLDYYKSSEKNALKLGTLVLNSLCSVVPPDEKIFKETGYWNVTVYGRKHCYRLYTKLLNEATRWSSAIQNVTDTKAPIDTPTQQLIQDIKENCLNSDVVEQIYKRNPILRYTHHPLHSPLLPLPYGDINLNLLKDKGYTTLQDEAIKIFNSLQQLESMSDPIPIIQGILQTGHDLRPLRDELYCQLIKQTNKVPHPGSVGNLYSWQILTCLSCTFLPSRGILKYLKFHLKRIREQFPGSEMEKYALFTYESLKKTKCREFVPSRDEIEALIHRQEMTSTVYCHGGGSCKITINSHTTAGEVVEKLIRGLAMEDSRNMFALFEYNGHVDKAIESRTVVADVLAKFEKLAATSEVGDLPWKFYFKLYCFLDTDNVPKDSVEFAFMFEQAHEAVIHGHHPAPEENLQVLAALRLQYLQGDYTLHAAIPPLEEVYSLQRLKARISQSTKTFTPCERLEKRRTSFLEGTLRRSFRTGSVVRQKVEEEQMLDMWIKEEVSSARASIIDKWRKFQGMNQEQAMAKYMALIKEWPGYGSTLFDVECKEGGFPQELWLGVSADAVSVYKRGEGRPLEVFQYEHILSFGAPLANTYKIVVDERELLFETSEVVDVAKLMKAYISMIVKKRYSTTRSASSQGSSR
Chain of UniProt P84157 (P84157 whole entry, looked up): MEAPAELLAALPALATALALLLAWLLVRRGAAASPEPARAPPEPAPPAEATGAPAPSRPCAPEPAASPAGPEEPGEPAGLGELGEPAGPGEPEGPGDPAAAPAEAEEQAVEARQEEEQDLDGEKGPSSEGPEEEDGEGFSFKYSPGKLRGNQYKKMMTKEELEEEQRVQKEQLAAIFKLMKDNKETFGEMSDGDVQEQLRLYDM
Chain of UniProt Q6N069 (Q6N069 whole entry, looked up): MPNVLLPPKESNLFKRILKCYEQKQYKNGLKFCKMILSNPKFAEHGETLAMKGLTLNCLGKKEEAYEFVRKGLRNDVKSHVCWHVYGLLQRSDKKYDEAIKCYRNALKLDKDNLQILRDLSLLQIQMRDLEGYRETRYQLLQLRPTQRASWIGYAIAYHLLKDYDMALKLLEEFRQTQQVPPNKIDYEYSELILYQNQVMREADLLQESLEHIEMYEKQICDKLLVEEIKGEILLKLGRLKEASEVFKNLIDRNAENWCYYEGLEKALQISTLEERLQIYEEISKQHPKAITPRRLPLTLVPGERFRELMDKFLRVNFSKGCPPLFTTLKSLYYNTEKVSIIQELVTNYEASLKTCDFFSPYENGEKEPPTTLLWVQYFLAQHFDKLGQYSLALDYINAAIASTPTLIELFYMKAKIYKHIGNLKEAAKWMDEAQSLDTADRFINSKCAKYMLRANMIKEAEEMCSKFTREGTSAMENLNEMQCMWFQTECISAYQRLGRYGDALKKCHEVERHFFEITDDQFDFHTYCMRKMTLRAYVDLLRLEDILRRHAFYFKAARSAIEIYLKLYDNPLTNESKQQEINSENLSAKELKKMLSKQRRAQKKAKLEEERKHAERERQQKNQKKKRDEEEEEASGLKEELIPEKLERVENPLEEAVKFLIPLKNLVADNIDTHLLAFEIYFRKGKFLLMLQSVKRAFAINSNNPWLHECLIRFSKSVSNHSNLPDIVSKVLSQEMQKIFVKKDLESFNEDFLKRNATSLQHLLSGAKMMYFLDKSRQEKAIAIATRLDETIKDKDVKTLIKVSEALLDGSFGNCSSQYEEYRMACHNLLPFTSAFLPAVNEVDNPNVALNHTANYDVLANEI
Chain of UniProt Q9BWT3 (Q9BWT3 whole entry, looked up): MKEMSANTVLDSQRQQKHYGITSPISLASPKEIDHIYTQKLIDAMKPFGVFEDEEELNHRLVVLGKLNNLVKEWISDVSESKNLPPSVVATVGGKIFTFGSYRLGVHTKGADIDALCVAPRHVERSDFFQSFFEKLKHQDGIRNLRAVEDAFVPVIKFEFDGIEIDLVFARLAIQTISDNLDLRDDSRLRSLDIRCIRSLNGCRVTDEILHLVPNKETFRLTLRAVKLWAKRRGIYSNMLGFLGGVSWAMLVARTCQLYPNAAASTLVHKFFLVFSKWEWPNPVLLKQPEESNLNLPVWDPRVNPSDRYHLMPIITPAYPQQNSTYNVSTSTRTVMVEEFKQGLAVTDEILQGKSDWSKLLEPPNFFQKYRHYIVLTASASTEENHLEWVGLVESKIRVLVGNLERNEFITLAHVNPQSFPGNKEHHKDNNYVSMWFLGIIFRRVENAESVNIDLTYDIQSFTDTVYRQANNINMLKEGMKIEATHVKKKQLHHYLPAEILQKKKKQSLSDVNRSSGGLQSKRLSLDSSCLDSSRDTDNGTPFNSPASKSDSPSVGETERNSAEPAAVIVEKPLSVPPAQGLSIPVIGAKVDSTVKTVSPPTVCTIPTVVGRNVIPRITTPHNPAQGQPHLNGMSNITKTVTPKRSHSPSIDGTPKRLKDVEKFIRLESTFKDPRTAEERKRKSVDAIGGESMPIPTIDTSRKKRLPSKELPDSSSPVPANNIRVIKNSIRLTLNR
Chain of UniProt P48552 (P48552 whole entry, looked up): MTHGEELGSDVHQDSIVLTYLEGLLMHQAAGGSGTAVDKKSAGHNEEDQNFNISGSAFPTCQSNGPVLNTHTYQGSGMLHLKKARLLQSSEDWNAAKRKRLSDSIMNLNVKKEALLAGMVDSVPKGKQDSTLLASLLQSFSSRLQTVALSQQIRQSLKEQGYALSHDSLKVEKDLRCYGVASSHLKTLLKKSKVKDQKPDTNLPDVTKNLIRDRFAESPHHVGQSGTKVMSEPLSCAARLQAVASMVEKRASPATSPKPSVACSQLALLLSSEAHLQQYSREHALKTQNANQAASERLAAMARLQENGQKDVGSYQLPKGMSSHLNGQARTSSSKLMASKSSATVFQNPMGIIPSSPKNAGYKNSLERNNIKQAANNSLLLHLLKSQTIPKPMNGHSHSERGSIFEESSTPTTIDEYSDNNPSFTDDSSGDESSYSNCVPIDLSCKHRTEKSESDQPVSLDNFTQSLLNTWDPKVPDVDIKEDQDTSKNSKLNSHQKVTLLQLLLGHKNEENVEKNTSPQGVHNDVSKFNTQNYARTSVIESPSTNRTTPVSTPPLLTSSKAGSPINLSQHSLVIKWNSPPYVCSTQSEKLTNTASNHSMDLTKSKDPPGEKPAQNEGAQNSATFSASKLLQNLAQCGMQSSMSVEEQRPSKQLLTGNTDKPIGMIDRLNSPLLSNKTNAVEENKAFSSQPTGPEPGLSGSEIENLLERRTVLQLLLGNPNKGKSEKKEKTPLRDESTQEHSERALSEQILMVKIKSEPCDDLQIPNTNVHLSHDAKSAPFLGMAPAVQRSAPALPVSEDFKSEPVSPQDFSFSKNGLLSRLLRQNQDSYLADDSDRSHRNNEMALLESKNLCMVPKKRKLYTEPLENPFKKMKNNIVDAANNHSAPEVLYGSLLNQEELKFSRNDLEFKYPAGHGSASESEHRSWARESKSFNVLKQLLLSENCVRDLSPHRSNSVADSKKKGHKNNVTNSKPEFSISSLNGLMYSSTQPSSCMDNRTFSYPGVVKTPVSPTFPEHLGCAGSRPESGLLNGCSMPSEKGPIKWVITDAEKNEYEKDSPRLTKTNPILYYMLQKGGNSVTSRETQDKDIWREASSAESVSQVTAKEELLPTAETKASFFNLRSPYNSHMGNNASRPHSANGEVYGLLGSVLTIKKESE

| Target | log2 fold change (erlotinib) | log2 fold change [1] | log2 fold change [2] | log2 fold change [3] | log2 fold change (IRAK-1-4 Inhibitor I) | log2 fold change [4] | log2 fold change [5] | log2 fold change [6] | log2 fold change [7] | log2 fold change [8] |
| --- | --- | --- | --- | --- | --- | --- | --- | --- | --- | --- |
| NRIP1 (UniProt P48552) | 0.031 | 0 | -0.033 | 0.024 | 0.114 |  |  |  |  |  |
| P2RY1 (UniProt P47900) | -0.014 | -0.07 | 0.148 | 0.023 | 0.07 | -0.024 | 0.094 |  |  |  |
| ORC1 (UniProt Q13415) |  |  |  |  |  | 0.216 | 0.05 |  |  |  |
| NR2F2 (UniProt P24468) | -0.007 | 0 | -0.192 | 0.076 | 0.048 |  |  |  |  |  |
| NUF2 (UniProt Q9BZD4) | 0.009 | -0.012 | -0.002 | -0.047 | -0.039 | -0.039 | -0.004 | 0.006 | 0.03 | -0.047 |
| MYO10 (UniProt Q9HD67) | -0.044 | 0.19 | -0.062 | 0.014 | 0.102 |  |  | -0.13 | 0.017 | -0.16 |
| MYLK (UniProt Q15746) |  |  | 0.025 |  |  | 0.106 | -0.262 | -0.067 | 0.027 | 0.345 |
| MYH6 (UniProt P13533) | 0.107 | 0.08 | 0.304 | 0.029 | 0.052 | -0.049 | 0.115 |  |  |  |
| PARD3B (UniProt Q8TEW8) | 0.025 | -0.084 |  |  |  |  |  |  |  |  |
| MUC5AC (UniProt P98088) |  |  |  | 0.015 | -0.074 |  |  |  |  |  |
| NAA16 (UniProt Q6N069) |  |  | 0.027 | -0.127 | 0.017 | 0.136 | -0.038 | -0.036 | -0.022 | -0.206 |
| NLRP2 (UniProt Q9NX02) | 0.004 | -0.002 | -0.013 | -0.002 | -0.043 | 0.01 | -0.031 | -0.015 | -0.005 | -0.021 |
| MYBL2 (UniProt P10244) | 0.02 | -0.011 |  | 0.005 | 0.009 | -0.013 | -0.036 | 0.014 | 0.035 | 0.078 |
| PAGE2B (UniProt Q5JRK9) | 0.056 | -0.033 |  | -0.021 | 0.148 | 0.055 | 0.055 | 0.038 | -0.085 | 0.093 |
| NFATC4 isoform 2 (UniProt Q14934) |  |  | -0.064 |  |  | -0.07 | -0.012 | -0.627 (active) | -0.132 | -0.224 |
| NUMB isoform 2 (UniProt P49757) |  |  |  | 0.304 | 0.021 |  |  |  |  |  |

| Target | log2 fold change (erlotinib) | log2 fold change [1] | log2 fold change [2] | log2 fold change [3] | log2 fold change (IRAK-1-4 Inhibitor I) | log2 fold change [4] | log2 fold change [5] | log2 fold change [6] | log2 fold change [7] | log2 fold change [8] |
| --- | --- | --- | --- | --- | --- | --- | --- | --- | --- | --- |
| MYO9A isoform 4 (UniProt B2RTY4) | 0.074 | -0.125 | 0.153 | -0.007 | -0.059 |  |  | 0.008 | -0.045 | -0.05 |
| NFAT5 isoform 4 (UniProt O94916) |  |  | 0.161 |  |  |  |  |  |  |  |
| MSH3 (UniProt P20585) | -0.046 | 0.042 | -0.025 | 0.007 | 0.004 | -0.038 | 0.058 | -0.021 | 0.011 | -0.026 |
| MYH11 isoform 2 (UniProt P35749) | -0.015 | 0.027 | -0.092 | 0.142 | 0.013 | -0.036 | 0.047 | 0.035 | -0.002 | -0.038 |
| PANK2 (UniProt Q9BZ23) |  |  | 0.011 | -0.078 | 0.14 | -0.008 | -0.06 | -0.012 | -0.019 | -0.044 |
| MXRA7 (UniProt P84157) | -0.001 | 0.118 |  | -0.062 | -0.043 | 0.02 | 0 | 0.062 | 0.17 | -0.135 |
| PARG (UniProt Q86W56) | 0.009 | -0.062 | -0.011 | 0.004 | 0.048 | 0.003 | -0.011 | -0.013 | 0.008 | -0.013 |
| NUDT5 (UniProt C9JYY9) | 0.098 | -0.157 |  |  |  | -0.069 | 0.034 |  |  |  |
| PAPOLG (UniProt Q9BWT3) | 0 | -0.092 |  | 0.055 | 0.136 | -0.086 | 0.104 | -0.068 | 0.035 | 0.041 |
| NCAPG (UniProt Q9BPX3) | -0.008 | -0.004 | -0.007 | 0.006 | -0.011 | 0.002 | 0.013 | -0.018 | -0.01 | -0.026 |
| PAGE4 (UniProt O60829) | -0.423 | 0.098 | 0.034 | 0.015 | -0.034 | -0.068 | -0.095 |  |  |  |
| NUDT6 (UniProt P53370) | -0.01 | -0.02 |  | -0.008 | 0.032 | -0.06 | 0.06 | 0.113 | -0.518 (active) | 0.111 |
| NPLOC4 (UniProt I3L3I1) |  |  | -0.029 |  |  | -0.128 | 0.046 |  |  |  |
| OTUD7B (UniProt Q6GQQ9) | 0.028 | 0.075 | -0.017 | -0.006 | -0.039 | -0.002 | 0.032 | -0.06 | -0.026 | -0.076 |
| OSBPL1A (UniProt Q9BXW6) | 0.235 | 0.205 | 0.038 |  |  |  |  |  |  |  |
| NOCT (UniProt Q9UK39) | -0.129 | 0.061 |  | 0.1 | 0.007 | -0.134 | 0.06 |  |  |  |
